PMC5700166
Changes are numbered by the printed parent chain.

Columns and labels:
Assay in all cases: protein-binding microarray (PBM); PBM: ~300 nM protein, 6 mM HEPES pH 7.8, 80 mM KCl, 0.5 mM EDTA, 0.5 mM EGTA, 6% glycerol, 35 ng/ul poly-dIdC, 1% milk, 1 h, room temperature; Ap Aiptasia and Nv Nematostella (sea anemones) / Co Capsaspora / Aq Amphimedon (sponge) / Dm Drosophila / Hu human; RHD is the Rel homology domain; high values mean tight binding
Details in all cases: dsDNA, one strand shown
GST-Ap-NF-kB RHD = biological target: T1, GST-Ap-NF-kB RHD (Exaiptasia pallida (Aiptasia), UniProt A0A913YAJ5 2-422)
T1 sequence: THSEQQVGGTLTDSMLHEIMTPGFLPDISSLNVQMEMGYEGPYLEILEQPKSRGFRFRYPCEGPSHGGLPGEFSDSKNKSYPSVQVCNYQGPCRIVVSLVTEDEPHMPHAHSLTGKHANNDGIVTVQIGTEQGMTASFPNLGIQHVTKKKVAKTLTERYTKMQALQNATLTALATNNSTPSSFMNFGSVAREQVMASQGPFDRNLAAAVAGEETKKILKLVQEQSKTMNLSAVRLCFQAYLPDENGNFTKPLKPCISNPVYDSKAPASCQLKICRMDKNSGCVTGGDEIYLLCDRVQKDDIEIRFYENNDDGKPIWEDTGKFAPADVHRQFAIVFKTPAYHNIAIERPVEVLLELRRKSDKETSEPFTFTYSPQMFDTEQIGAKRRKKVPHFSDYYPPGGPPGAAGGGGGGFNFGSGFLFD

[1] = biological target: T2, GST-Nv-NF-kB (Cys allele) (Nematostella vectensis, UniProt E5G601 2-411)
T2 sequence: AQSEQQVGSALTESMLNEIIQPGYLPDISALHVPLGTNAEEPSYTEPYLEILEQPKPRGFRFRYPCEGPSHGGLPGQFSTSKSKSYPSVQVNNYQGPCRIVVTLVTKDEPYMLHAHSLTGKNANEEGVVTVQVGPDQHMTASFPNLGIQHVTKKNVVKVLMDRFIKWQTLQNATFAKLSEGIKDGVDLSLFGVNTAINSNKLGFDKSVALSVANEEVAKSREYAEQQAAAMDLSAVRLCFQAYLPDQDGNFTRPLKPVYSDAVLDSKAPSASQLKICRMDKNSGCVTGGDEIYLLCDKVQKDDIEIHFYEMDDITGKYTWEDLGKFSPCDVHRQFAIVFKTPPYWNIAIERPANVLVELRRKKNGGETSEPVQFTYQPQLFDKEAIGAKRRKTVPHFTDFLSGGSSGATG

[2] = biological target: T3, GST-Nv-NF-kB (Ser allele) (Nematostella vectensis, UniProt A7UNT2 2-411)
T3 sequence: T2 sequence with Q21R, C66S, S207N, E215Q, V217A, E225K, A268E, D399E

GST-Co-NF-kB = biological target: T4, GST-Co-NF-kB (Capsaspora owczarzaki, UniProt F1ARL5 200-546)
T4 sequence: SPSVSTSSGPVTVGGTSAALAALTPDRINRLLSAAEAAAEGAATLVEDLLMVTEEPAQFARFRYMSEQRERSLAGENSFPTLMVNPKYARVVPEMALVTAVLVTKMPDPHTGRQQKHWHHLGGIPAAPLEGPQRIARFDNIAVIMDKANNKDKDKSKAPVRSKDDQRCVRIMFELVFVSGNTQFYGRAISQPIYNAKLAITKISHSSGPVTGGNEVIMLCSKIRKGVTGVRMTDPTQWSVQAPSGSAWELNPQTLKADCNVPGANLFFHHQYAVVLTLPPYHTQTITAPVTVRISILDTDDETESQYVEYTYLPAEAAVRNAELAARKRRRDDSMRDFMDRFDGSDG

GST-Dm-Relish = biological target: T5, GST-Dm-Relish (Drosophila melanogaster, UniProt Q94527 99-473)
T5 sequence: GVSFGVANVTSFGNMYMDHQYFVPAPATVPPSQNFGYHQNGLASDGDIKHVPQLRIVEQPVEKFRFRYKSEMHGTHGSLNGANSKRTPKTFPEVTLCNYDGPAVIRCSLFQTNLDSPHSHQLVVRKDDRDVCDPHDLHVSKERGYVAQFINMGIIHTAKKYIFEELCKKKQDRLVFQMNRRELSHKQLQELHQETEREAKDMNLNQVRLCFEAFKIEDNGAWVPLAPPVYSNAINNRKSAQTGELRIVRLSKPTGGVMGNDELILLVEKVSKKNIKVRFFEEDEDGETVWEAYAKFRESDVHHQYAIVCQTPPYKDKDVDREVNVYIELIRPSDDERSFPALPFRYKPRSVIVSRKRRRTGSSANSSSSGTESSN

GST-Aq-NF-kB = biological target: T6, GST-Aq-NF-kB (Amphimedon queenslandica, UniProt A9Y5G7 2-389)
T6 sequence: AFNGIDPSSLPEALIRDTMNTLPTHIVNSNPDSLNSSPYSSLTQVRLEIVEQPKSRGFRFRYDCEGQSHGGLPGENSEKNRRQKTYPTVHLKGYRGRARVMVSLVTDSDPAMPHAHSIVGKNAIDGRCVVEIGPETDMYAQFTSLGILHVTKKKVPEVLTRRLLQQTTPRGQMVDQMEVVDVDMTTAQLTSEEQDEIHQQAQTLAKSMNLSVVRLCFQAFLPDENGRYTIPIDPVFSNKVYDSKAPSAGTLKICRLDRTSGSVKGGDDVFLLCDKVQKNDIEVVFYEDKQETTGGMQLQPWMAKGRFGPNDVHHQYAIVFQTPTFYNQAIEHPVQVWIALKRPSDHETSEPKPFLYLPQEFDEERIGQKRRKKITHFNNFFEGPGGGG

GST-Hu-p50 = GST-Hu-p50 (Homo sapiens, UniProt P19838 7-356)
Chain of GST-Hu-p50 (P19838 7-356): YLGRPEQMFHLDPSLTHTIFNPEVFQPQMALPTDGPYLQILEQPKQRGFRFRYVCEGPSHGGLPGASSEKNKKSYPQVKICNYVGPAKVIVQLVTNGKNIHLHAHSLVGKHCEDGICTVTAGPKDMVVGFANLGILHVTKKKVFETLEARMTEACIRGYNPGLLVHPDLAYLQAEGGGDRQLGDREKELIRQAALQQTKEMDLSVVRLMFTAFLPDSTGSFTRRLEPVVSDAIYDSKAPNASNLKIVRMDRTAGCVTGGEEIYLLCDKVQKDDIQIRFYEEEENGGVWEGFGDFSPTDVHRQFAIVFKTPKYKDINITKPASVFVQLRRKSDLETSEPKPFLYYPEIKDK

Sequence | binding signal (GST-Ap-NF-kB RHD) [z-score] | binding signal [1] [z-score] | binding signal [2] [z-score] | binding signal (GST-Co-NF-kB) [z-score] | binding signal (GST-Dm-Relish) [z-score] | binding signal (GST-Aq-NF-kB) [z-score] | binding signal (GST-Hu-p50) [z-score]
CCGATTAACATCAGGGATTCCCCTGATGTTAATCGGGTCTTGATTCGCTTGACGCTGCTG | 13.9 | 13.2 | 15.4 | 6.68 | 11.2 | 11.5 | 8.74
CCGATTAACATCAAAAATCCCCATGATGTTAATCGGGTCTTGATTCGCTTGACGCTGCTG | 9.63 | 10.8 | 11.4 | 5.31 | 9.64 | 7.92 | 7.94
CCGATTAACATCAGGGGATCCCCTGATGTTAATCGGGTCTTGATTCGCTTGACGCTGCTG | 14.6 | 11.6 | 12.1 | 7.53 | 10.8 | 11.3 | 7.87
CCGATTAACATCAGGGTAATACCTGATGTTAATCGGGTCTTGATTCGCTTGACGCTGCTG | 4.26 | 5.72 | 3.69 | 2.23 | 3.92 | 7.45 | 2.82
CCGATTAACATCAAGGGGAATTCTGATGTTAATCGGGTCTTGATTCGCTTGACGCTGCTG | 10.3 | 11.3 | 12.1 | 6.89 | 8.49 | 8.42 | 7.65
CCGATTAACATCAATTTCCCCCCTGATGTTAATCGGGTCTTGATTCGCTTGACGCTGCTG | 7.89 | 7.68 | 8.79 | 11.5 | 6.02 | 6.64 | 6.75
CCGATTAACATCAAATTTCCCATTGATGTTAATCGGGTCTTGATTCGCTTGACGCTGCTG | 2.36 | 4.83 | 4.27 | 3.32 | 2.68 | 4.29 | 3.86
CCGATTAACATCAAGATTTCCCCTGATGTTAATCGGGTCTTGATTCGCTTGACGCTGCTG | 8.78 | 10.4 | 13.2 | 9.09 | 6.87 | 7.44 | 7.38
CCGATTAACATCAGATTCCCCCATGATGTTAATCGGGTCTTGATTCGCTTGACGCTGCTG | 8.01 | 7.43 | 8.63 | 8.94 | 5.21 | 5.82 | 6.7
CCGATTAACATCAAGGGAACTCCTGATGTTAATCGGGTCTTGATTCGCTTGACGCTGCTG | 3.72 | 3.17 | 1.27 | 1.28 | 5.67 | 4.45 | 2.28
CCGATTAACATCAGGGGGTTTAATGATGTTAATCGGGTCTTGATTCGCTTGACGCTGCTG | 6.88 | 5.26 | 6.77 | 2.64 | 7.87 | 5.24 | 6.62
CCGATTAACATCACGGTTTTCCCTGATGTTAATCGGGTCTTGATTCGCTTGACGCTGCTG | 3.99 | 5.02 | 6.45 | 4.63 | 4.43 | 5.43 | 3.91
CCGATTAACATCACGGAAATCCCTGATGTTAATCGGGTCTTGATTCGCTTGACGCTGCTG | 4.3 | 3.8 | 2.78 | 1.09 | 6.96 | 6.11 | 3.58
CCGATTAACATCACATTCCCCCCTGATGTTAATCGGGTCTTGATTCGCTTGACGCTGCTG | 6.91 | 6.39 | 6.97 | 8.44 | 4.58 | 5.7 | 5.73
CCGATTAACATCACGGGAATTCCTGATGTTAATCGGGTCTTGATTCGCTTGACGCTGCTG | 7.73 | 7.86 | 5.2 | 5.35 | 8.07 | 8.38 | 4.61
CCGATTAACATCAAAGTCTCCCCTGATGTTAATCGGGTCTTGATTCGCTTGACGCTGCTG | 5.38 | 4.52 | 5.65 | 7.88 | 1.57 | 3.98 | 3.28
CCGATTAACATCAAGTCCCCCCCTGATGTTAATCGGGTCTTGATTCGCTTGACGCTGCTG | 6.57 | 4.81 | 5.16 | 6.94 | 5.61 | 5.07 | 4.23
CCGATTAACATCACAAACTCCCCTGATGTTAATCGGGTCTTGATTCGCTTGACGCTGCTG | 7.26 | 5.84 | 7.23 | 4.83 | 5.81 | 5.35 | 5.66
CCGATTAACATCACGGGGGATTATGATGTTAATCGGGTCTTGATTCGCTTGACGCTGCTG | 7.59 | 6.57 | 7 | 6.84 | 6.41 | 5.87 | 6.67
CCGATTAACATCAAAAACCCCCTTGATGTTAATCGGGTCTTGATTCGCTTGACGCTGCTG | 10.4 | 10.3 | 10.9 | 2.93 | 10.9 | 9.31 | 8.33
CCGATTAACATCAGGGGATTACCTGATGTTAATCGGGTCTTGATTCGCTTGACGCTGCTG | 9.27 | 10.5 | 9.69 | 3.93 | 9.7 | 9.77 | 6.76
CCGATTAACATCATCAGGGGAAATGATGTTAATCGGGTCTTGATTCGCTTGACGCTGCTG | 5.62 | 7.05 | 8.79 | 5.8 | 2.39 | 4.58 | 5.42
CCGATTAACATCAGGGGGAAACATGATGTTAATCGGGTCTTGATTCGCTTGACGCTGCTG | 6.11 | 7.08 | 9.19 | 10.9 | 3.99 | 5.49 | 6.58
CCGATTAACATCAAGGGGGGGTGTGATGTTAATCGGGTCTTGATTCGCTTGACGCTGCTG | 4.34 | 2.8 | 3.53 | 4.12 | 4.4 | 3.77 | 4.28
CCGATTAACATCAACGAATTCCCTGATGTTAATCGGGTCTTGATTCGCTTGACGCTGCTG | 2.81 | 4.07 | 4.93 | 2.64 | 2.28 | 3.08 | 3.08
